EBV gp42 inh: inhibitors of Epstein-Barr virus glycoprotein 42 | Q1HVG2 | inhibition, % (tested at 21.74 µM) | 220,000 compounds, 0.42% hits | Fluorescence polarization binding assay, mP read-out; in the data active = inhibition above about 50%
LANA DNA inh: KSHV C-LANA DNA binding inhibition. MBP-C-LANA/FAM-LBS DNA binding, fluorescence polarization. 340,000 compounds, 0.078% hits. inhibition, % at 9 µM;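 active = highest replicate inhibition at or above 60% at 9 µM, even if other replicates fall short; inactive = all replicates below 60% inhibition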;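 note: 0% = neutral control wells and 100% = 4 µM acridine orange control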
Keap1-Nrf2 PPI: disrupts human Keap1 binding to Nrf2 peptide | Q14145 | Keap1 Kelch-Nrf2 peptide fluorescence polarization, 1536-well | inhibition, % at 9.4 µM | 340,000 compounds, 0.15% hits; in the data active = inhibition above about 12%;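 note: human Keap1 Kelch domain with fluorescein labeled Nrf2 9mer peptide probe; 0% = neutral control wells and 100% = peptide positive control; higher means more block of Keap1 binding to Nrf2 peptide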
Target sequence (Q14145 whole entry, looked up, the tested form may be a part): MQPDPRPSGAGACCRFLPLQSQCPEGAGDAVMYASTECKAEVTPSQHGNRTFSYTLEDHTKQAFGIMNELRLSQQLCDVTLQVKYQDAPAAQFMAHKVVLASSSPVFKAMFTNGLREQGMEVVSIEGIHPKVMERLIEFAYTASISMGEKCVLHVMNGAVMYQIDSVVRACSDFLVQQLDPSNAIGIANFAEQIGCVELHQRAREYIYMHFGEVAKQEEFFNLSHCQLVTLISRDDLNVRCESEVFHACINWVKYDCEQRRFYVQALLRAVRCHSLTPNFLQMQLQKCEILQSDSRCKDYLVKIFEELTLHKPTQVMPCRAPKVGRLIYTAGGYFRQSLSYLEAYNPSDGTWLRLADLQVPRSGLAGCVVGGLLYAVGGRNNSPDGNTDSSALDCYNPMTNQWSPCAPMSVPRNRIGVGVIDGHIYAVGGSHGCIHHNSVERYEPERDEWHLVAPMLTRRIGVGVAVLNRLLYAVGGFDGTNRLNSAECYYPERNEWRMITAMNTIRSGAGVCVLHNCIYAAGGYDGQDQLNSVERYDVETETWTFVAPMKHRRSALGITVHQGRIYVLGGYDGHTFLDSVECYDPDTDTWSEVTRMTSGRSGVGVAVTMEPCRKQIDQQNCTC
LANA-H2B inh: blocks KSHV LANA binding to histone H2A/H2B | Q9QR71 | cell-free LANA-H2A/H2B peptide, fluorescence polarization | inhibition, % (no concentration beside the values) | 320,000 compounds, 0.6% hits | AID 2629; in the data active = inhibition mostly above about 10%, no sharp cut-off; inactive = mostly below about 6.7%
GLD-1 RNA inh: GLD-1-TGE RNA interaction inhibition (C. elegans). purified GLD-1 + fluorescein TGE RNA, fluorescence polarization. 320,000 compounds, 0.44% hits. AID 2280. inhibition, % at 5.96 µM. Q17339;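 active = percent inhibition above a per-plate cutoff, the plate mean of test compounds plus 3 SD, cut at about 30% in these data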;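 note: 0% = DMSO wells with GLD-1 and probe and 100% = wells lacking GLD-1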
eLon inh: E. coli protease La inhibition | inhibition, % at 7.94 µM | P0A9M0 | 360,000 compounds, 0.42% hits | purified E. coli Lon protease, fluorescence polarization; in the data active = inhibition above about 13%, passing the limit was not always enough;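 note: 0% = enzyme with probe and DMSO and 100% = no enzyme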
eLon confirm: confirmation of E. coli Lon protease inhibitors; shares compounds with eLon inh; purified E. coli Lon, fluorescence polarization; inhibition, % at 7.94 µM; 1,400 compounds, 31% hits; AID 602230; in the data active = inhibition above about 16%;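 note: 0% = enzyme with probe and DMSO and 100% = no enzyme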
* marks the source's active call; other numbers are inactive results; · = not tested or not shown; + = active, no number. In the library only some 1.5% were active in any assay of this set; here they are far more common.

SMILES	EBV gp42 inh	LANA DNA inh	Keap1-Nrf2 PPI	LANA-H2B inh	GLD-1 RNA inh	eLon inh	eLon confirm
Cc1nc(N2CCOCC2)sc1C=O	-7	-2	0	2	8	20*	-6
CN=C1S/C(=C\c2ccc(SC)cc2)C(=O)N1C	·	2	-2	1	3	1	·
COc1ccc(N2CCN(C(=O)C(=O)c3cn(CC(=O)N4CCCCCC4)c4ccccc34)CC2)cc1	·	0	3	3	17	12	·
O=C(Nc1ccccc1Cl)c1cccc(NC(=O)C2CCCC2)c1	·	0	-2	-3	1	-4	·
O=C(O)CC(SCC(=O)Nc1ccc(S(=O)(=O)N2CCCC2)cc1)C(=O)O (stereo unspecified)	-11	0	-9	4	1	17*	0
O=C1NC[C@H](CCCCN2C[C@H](Cc3ccc(O)cc3)N(CC3CCCCC3)C(=O)C2=O)N(Cc2ccccc2)C1=O	·	·	·	·	·	-1	·
O=C1CN(C(=O)c2ccccc2F)C(c2ccccc2)c2cc(F)ccc2N1 (stereo unspecified)	·	-1	3	-2	2	18*	-10
CC(C)n1nnnc1C1c2ccccc2C(=O)N1CCOc1ccccc1 (stereo unspecified)	·	·	·	·	·	3	·
CC(C)c1ccc(Nc2nc(N3CCOCC3)nc(N3CCOCC3)n2)cc1	·	·	·	·	·	0	·
Cc1c2ccccc2nc2c(F)c(NCCO)c(F)c(F)c12	187*	12	-2	·	83*	50*	+
C=CCCC(=O)NC1CCCc2c1cnn2-c1ccccc1F (stereo unspecified)	·	-1	-5	1	0	29*	2
CN1CCN(c2cc(N3CCN(C(=O)c4ccco4)CC3)c3c4c(onc24)-c2ccccc2C3=O)CC1	·	0	-7	-4	6	7	·
Cc1ccccc1-n1c(SCc2c(C)noc2C)nnc1-c1cccnc1	89*	3	-1	6	89*	63*	45*
COCCNC(=O)c1c[nH]c2ccc(S(=O)(=O)Nc3ccc(F)cc3F)cc2c1=O	·	-1	-2	2	-2	6	·
CC(=O)N1CCN(S(=O)(=O)c2cccc(C(=O)OCc3cccc(F)c3)c2)CC1	·	-1	-1	4	0	-3	·
O=C(NCCC1=CCCCC1)C(=O)NCCc1ccc(Cl)cc1	-16	-1	-1	4	-13	1	·
COc1ccc(CC2(CO)CCN(Cc3cccc4nccnc34)CC2)cc1	0	1	6	0	-5	1	·
O=C(CNC(=O)c1ccc(-c2ccccc2)cc1)Nc1ccc(S(=O)(=O)Nc2ncccn2)cc1	-7	-1	-3	-3	8	30*	43*
CCCCNS(=O)(=O)NC(=O)C1=C(N2CCCC2)COC1=O	·	-6	5	2	-5	6	·
Cn1c(C(O)C(O)c2ccccc2)nc2ccccc21 (stereo unspecified)	-1	1	-7	0	-1	4	·
CCN(CC)CCCNc1ccc2ncn3c4ccc(O)cc4c(=O)c1c23	·	147*	108*	·	·	+	+
Cc1c(Cc2ccccc2)c(=O)oc2cc(OC(=O)c3ccccc3)ccc12	1	2	-4	-3	5	-5	·
CCCCN(C)CC(O)Cn1cc(/C=C/C(=O)c2ccc(OCC)cc2)c2ccccc21 (stereo unspecified)	·	·	·	-6	-91	·	·
CC(=O)Nc1ccc(NC(=O)CCCN2C(=O)C(c3ccccc3)Oc3cccnc32)cc1 (stereo unspecified)	·	·	·	·	·	-4	·
O=C(CN1C(=O)COc2ccc(S(=O)(=O)N3CCOCC3)cc21)Nc1cccc(Cl)c1	·	0	2	5	4	19*	1
SMILES	EBV gp42 inh	LANA DNA inh	Keap1-Nrf2 PPI	LANA-H2B inh	GLD-1 RNA inh	eLon inh	eLon confirm
C(/C=C/c1ccccn1)=C\c1ccccc1	·	4	-1	9	0	36*	2
CCN(CC)C(=O)CSc1nnc2nnc3cc(Cl)ccc3n12	67*	6	6	6	123*	54*	42*
CSc1ccccc1NC(=O)CSc1nncs1	-20	2	-6	2	3	4	·
COc1ccc(S(=O)(=O)Nc2ccc(F)cc2)cc1N(C)S(=O)(=O)c1ccc(Cl)cc1	-24	0	-7	-4	2	16*	41*
CSC1=NC(=O)/C(=C/c2ccc(SC)cc2)S1	-45	4	-7	0	-5	25*	-4
O=C(Cc1c(Cl)cccc1Cl)Nc1ccc(S(=O)(=O)Nc2ncccn2)cc1	·	0	0	-1	2	19*	-152
O=C(/C=C/c1ccc(Cl)cc1)NC(=S)Nc1ccccc1C(=O)O	-3	-2	-3	8	7	17*	-7
CC1=C(C(=O)N(C)C)CC(CC(=O)NCc2cccs2)C(=O)N1Cc1ccc(C(C)(C)C)cc1 (stereo unspecified)	·	·	·	·	·	-11	·
O=c1[nH]cnc2c1nnn2C1OC(CO)C(O)C1O (stereo unspecified)	·	·	·	·	·	3	·
O=C1C2CCCN2C(c2ccccc2)N1c1ccc(F)cc1 (stereo unspecified)	-15	1	-4	0	9	2	·
CC(=O)Nc1ccc(NC(=O)CSc2ccc(-c3ccco3)nn2)cc1	5	0	0	5	3	17*	-6
Cc1ccc(-c2cc(C(=O)Nc3c(C)n(C)n(-c4ccccc4)c3=O)[nH]n2)c(O)c1	0	0	-8	1	6	15*	0
COCCNC(=O)c1c[nH]c2ccc(S(=O)(=O)Nc3ccccc3F)cc2c1=O	·	-1	-1	-3	-4	18*	9
CCCCC1=CC2=C(c3ccco3)C(=O)C(C)(OC(=O)c3ccc(OC)cc3)C(=O)C2=CN1CCOC (stereo unspecified)	13	2	-1	-2	16	48*	12
Oc1ccccc1/C=N/c1c(-c2ccco2)nc2ccccn12	14	3	2	-1	14	30*	3
CCN(C(=O)CSc1nnc(-c2ccccc2OC)n1N)c1c(N)n(Cc2ccccc2)c(=O)[nH]c1=O	·	0	-4	·	·	3	·
Cn1ccc2c(N3CCCC3)cc3c(c21)C1CCC3O1 (stereo unspecified)	·	·	·	·	·	30*	2
CSc1ncccc1C(=O)N1CCN(S(=O)(=O)c2ccc(C)cc2)CC1	·	1	1	2	5	17*	0
c1cnc2ccc(-n3ccnc3)cc2c1	·	·	·	·	·	-3	·
COC(=O)c1cc2ccccn2c2c(C(=O)OC)c(C(=O)OC)cc1-2	-10	2	-1	3	7	0	·
CC(C(=O)NCCCc1ccccc1)n1cccc1C(=O)c1ccccc1 (stereo unspecified)	·	0	-4	6	4	4	·
O=C(Nc1ccc(Cl)cn1)C1CCN(c2ncnc3c2nc2n3CCCCC2)CC1	·	1	-2	1	10	-6	·
